B1: ENSMUSG00000043670.304|Diras1 (ssRNA)
RNA: GGGAGUUCUACAGUCCGACGAUCGCUUCGAUAUCCGCAUGCUAGUCACAAAGAGACAGAGAAGCAGAAAGAAGGCUGAAGCCAGAUGACCAAGUAGGCCGGACCCCACUGUGUUCCCUUCUGUGUGCCAGGCACAGGGAGAGCCACAGCCUGAAGCCUGAGUCUGAGCAUAGCUGAGCCCUGACCUCUAGCCAGCCCAGGGCCCCCACAGCUGCCACCUGCUCCCAAGCCCCGGGAGUGGCUCCUGGCUGGACAGGGGGUCACAGCCCUUUCUCAGGGACACACCCUGAUAGCACAAUCUCUGCUCUUGCGGUCGCACUAGUGUGGAAUUCUCGGGUGUCAAGG
B2: ENSMUSG00000029636.41|Wasf3|31:35;229:235 (ssRNA)
RNA: GGGAGUUCUACAGUCCGACGAUCGCUUCGAUAUCCGCAUGCUACACAUCCUUCUGGAUUUGUUGAGUAUUUACACACAAAUACUUAAGUGCCACAGAACACAGCACACCGUGCUGCACACCAGGAAACUCGCAGUAUUAGUGCAUCACCCUGGAACAGCAUCUUGCUUCCCUCUCAGCCGUGAGAGUCCCCUCUCCUGUCCAUCCUGAUUUGGUGGGCUUGCCACGUAUCUGCGCAGCUGCCCCACGUCAGCUCUCUGCAAGAUCACUGGCACACACACUCAGUGAUGUCUUCCAACCAGUGGCUCUUGCGGUCGCACUAGUGUGGAAUUCUCGGGUGUCAAGG
B3: ENSMUSG00000029028.57|Lrrc47 (ssRNA)
RNA: GGGAGUUCUACAGUCCGACGAUCGCUUCGAUAUCCGCAUGCUAGUAGAUCUUUGUAGGUGUAGGUAUGCUGUAGGUAUCUGGGUGUGGGUAUGCUGUAGAUGUCUGUGUAGGUGUGGAUAUGCUGUAGGUAUCUGGGUGUGCUGUAGGUGUCUGUGUGGGUGUGGGUGUGCUGUGGGUGUCUGUGUGGGUGUGCUGUAGGUGUCUGUAGGUGUGGGUAUGCUGCAGGUGUGGGUGUGCUGUAGAUCUCUAUAGGUGUGGGUGUGCUGUAGGGGUCUGUGUGGGUAUAGGUGUGGGUGUGCUGUCUCUUGCGGUCGCACUAGUGUGGAAUUCUCGGGUGUCAAGG
B4: ENSMUSG00000061578.309|Ksr2 (ssRNA)
RNA: GGGAGUUCUACAGUCCGACGAUCGCUUCGAUAUCCGCAUGCUAAAGUAAGAGAGGAGAGAGCCAGGGAGGGCUGAAGCUCUGGGACCCUGAAGUGUCCCCCGGGAACUGGGACUCACUCAUCUUCUCCUGUUUGUAGCUCAAUGACCCAGUGGGUCACAGUUCUAGGCGCUCCAAGGAAGCCAGGGGAGGGGGACUCCUCAGGAAGGAGUGACCAGUCACCUGCCUCCCAGGGUUCUGCCUUGCCCUUAAGCUAGGGUCCUUCAAGCAUCCACAGACUUAGAGUGUGGUGGUAACAUGCUUGUCUCUUGCGGUCGCACUAGUGUGGAAUUCUCGGGUGUCAAGG
B5: ENSMUSG00000032194.281|Kank2 (ssRNA)
RNA: GGGAGUUCUACAGUCCGACGAUCGCUUCGAUAUCCGCAUGCUAAUGAAUGGAUGGAUGGACAGGUGGGUGGAUGGAUGGGUGGACGGAUGAGUGUGGGGUGGGUGGAUGGAUAAAUGAGCAAUGGAUGAGAAACUGGGUUGGCUGGUGGGUAGAUGUCAUGAUGGAGUCUUUGCACGUGUAUGAAACAGAAAACCAAACUUCAGGACAGACAGCUGCUGGUGUCUCUGGAUGCUCACAGCCUAGGGCACAUUUGAAAGGUCGUGCUCUGAGCUGAGCCCUGAGUUCCAGCCUUGUAGCCAGCACUCUUGCGGUCGCACUAGUGUGGAAUUCUCGGGUGUCAAGG
B6: ENSMUSG00000032194.229|Kank2 (ssRNA)
RNA: GGGAGUUCUACAGUCCGACGAUCGCUUCGAUAUCCGCAUGCUAUCAAGUCUCCCUGUCGUAUCCAGAUCACAGCUGAACCCACUGGGCCUUGGCGCCAAACCUCAGCAGGGCAGCAUUGAGACUCAUGGACUAAAGGAAAGUGUUCACUCUUCUAGACAAGUGGGUCUCUUGGUUUGAUGGAGUCUUACUCCGCUUGAGUUUUGUAGAAGGGGUUUGUCUAAGGCAUAGAGGCUUGGUUGGCAUAAGAAAAUAAGAUGGACAGAUGGAUGGGUGGAUGGAUGGAUGGCUGAUUGAGUGGGUGGCUCUUGCGGUCGCACUAGUGUGGAAUUCUCGGGUGUCAAGG
B7: ENSMUSG00000032194.287|Kank2 (ssRNA)
RNA: GGGAGUUCUACAGUCCGACGAUCGCUUCGAUAUCCGCAUGCUAGUGGACGGAUGAGUGUGGGGUGGGUGGAUGGAUAAAUGAGCAAUGGAUGAGAAACUGGGUUGGCUGGUGGGUAGAUGUCAUGAUGGAGUCUUUGCACGUGUAUGAAACAGAAAACCAAACUUCAGGACAGACAGCUGCUGGUGUCUCUGGAUGCUCACAGCCUAGGGCACAUUUGAAAGGUCGUGCUCUGAGCUGAGCCCUGAGUUCCAGCCUUGUAGCCAGCAAGGGAGUUUAUUUAAGGUUCUGGAAGCAUCAGCUAUCUCUUGCGGUCGCACUAGUGUGGAAUUCUCGGGUGUCAAGG
B8: ENSMUSG00000032194.283|Kank2 (ssRNA)
RNA: GGGAGUUCUACAGUCCGACGAUCGCUUCGAUAUCCGCAUGCUAAUGGACAGGUGGGUGGAUGGAUGGGUGGACGGAUGAGUGUGGGGUGGGUGGAUGGAUAAAUGAGCAAUGGAUGAGAAACUGGGUUGGCUGGUGGGUAGAUGUCAUGAUGGAGUCUUUGCACGUGUAUGAAACAGAAAACCAAACUUCAGGACAGACAGCUGCUGGUGUCUCUGGAUGCUCACAGCCUAGGGCACAUUUGAAAGGUCGUGCUCUGAGCUGAGCCCUGAGUUCCAGCCUUGUAGCCAGCAAGGGAGUUUAUUCUCUUGCGGUCGCACUAGUGUGGAAUUCUCGGGUGUCAAGG
B9: ENSMUSG00000028439.220|Fam219a (ssRNA)
RNA: GGGAGUUCUACAGUCCGACGAUCGCUUCGAUAUCCGCAUGCUAUCCCUGAGCUCCUAAGCAAUUCCCAGGCUUCUCUAGGGCUUCAGUUCUCACAACUGGAAAAUAAAGAGUAGCUGACAUCACCGACAGAGUCUUUUCAUACCAGAAGGAAUUUCUUCACAGGAGUUUCUGCAAAAGACUAUGACAUCUGUGUGUCUGUGGUCUCACGAGGUACCUGGAGGUGUAUGUGCACGGACAUGGGAAGUACGUGAAGAUUUAUUUCGGGAAAAGUGGUGUGUGUGUAGCUGUACUGGGUGUCAUGUCUCUUGCGGUCGCACUAGUGUGGAAUUCUCGGGUGUCAAGG
B10: ENSMUSG00000032194.230|Kank2 (ssRNA)
RNA: GGGAGUUCUACAGUCCGACGAUCGCUUCGAUAUCCGCAUGCUACUCCCUGUCGUAUCCAGAUCACAGCUGAACCCACUGGGCCUUGGCGCCAAACCUCAGCAGGGCAGCAUUGAGACUCAUGGACUAAAGGAAAGUGUUCACUCUUCUAGACAAGUGGGUCUCUUGGUUUGAUGGAGUCUUACUCCGCUUGAGUUUUGUAGAAGGGGUUUGUCUAAGGCAUAGAGGCUUGGUUGGCAUAAGAAAAUAAGAUGGACAGAUGGAUGGGUGGAUGGAUGGAUGGCUGAUUGAGUGGGUGGGUGGGUCUCUUGCGGUCGCACUAGUGUGGAAUUCUCGGGUGUCAAGG
B11: ENSMUSG00000028439.221|Fam219a (ssRNA)
RNA: GGGAGUUCUACAGUCCGACGAUCGCUUCGAUAUCCGCAUGCUAAGCUCCUAAGCAAUUCCCAGGCUUCUCUAGGGCUUCAGUUCUCACAACUGGAAAAUAAAGAGUAGCUGACAUCACCGACAGAGUCUUUUCAUACCAGAAGGAAUUUCUUCACAGGAGUUUCUGCAAAAGACUAUGACAUCUGUGUGUCUGUGGUCUCACGAGGUACCUGGAGGUGUAUGUGCACGGACAUGGGAAGUACGUGAAGAUUUAUUUCGGGAAAAGUGGUGUGUGUGUAGCUGUACUGGGUGUCAUGUAUGCUGCUCUUGCGGUCGCACUAGUGUGGAAUUCUCGGGUGUCAAGG
B12: ENSMUSG00000028439.219|Fam219a (ssRNA)
RNA: GGGAGUUCUACAGUCCGACGAUCGCUUCGAUAUCCGCAUGCUAGCAUUCUCCCUGAGCUCCUAAGCAAUUCCCAGGCUUCUCUAGGGCUUCAGUUCUCACAACUGGAAAAUAAAGAGUAGCUGACAUCACCGACAGAGUCUUUUCAUACCAGAAGGAAUUUCUUCACAGGAGUUUCUGCAAAAGACUAUGACAUCUGUGUGUCUGUGGUCUCACGAGGUACCUGGAGGUGUAUGUGCACGGACAUGGGAAGUACGUGAAGAUUUAUUUCGGGAAAAGUGGUGUGUGUGUAGCUGUACUGGGUGCUCUUGCGGUCGCACUAGUGUGGAAUUCUCGGGUGUCAAGG
B13: ENSMUSG00000032194.289|Kank2 (ssRNA)
RNA: GGGAGUUCUACAGUCCGACGAUCGCUUCGAUAUCCGCAUGCUAGUGUGGGGUGGGUGGAUGGAUAAAUGAGCAAUGGAUGAGAAACUGGGUUGGCUGGUGGGUAGAUGUCAUGAUGGAGUCUUUGCACGUGUAUGAAACAGAAAACCAAACUUCAGGACAGACAGCUGCUGGUGUCUCUGGAUGCUCACAGCCUAGGGCACAUUUGAAAGGUCGUGCUCUGAGCUGAGCCCUGAGUUCCAGCCUUGUAGCCAGCAAGGGAGUUUAUUUAAGGUUCUGGAAGCAUCAGCUAUGACCCAAAGCACCUCUUGCGGUCGCACUAGUGUGGAAUUCUCGGGUGUCAAGG
B14: ENSMUSG00000032194.228|Kank2 (ssRNA)
RNA: GGGAGUUCUACAGUCCGACGAUCGCUUCGAUAUCCGCAUGCUAGUCCUCUCAAGUCUCCCUGUCGUAUCCAGAUCACAGCUGAACCCACUGGGCCUUGGCGCCAAACCUCAGCAGGGCAGCAUUGAGACUCAUGGACUAAAGGAAAGUGUUCACUCUUCUAGACAAGUGGGUCUCUUGGUUUGAUGGAGUCUUACUCCGCUUGAGUUUUGUAGAAGGGGUUUGUCUAAGGCAUAGAGGCUUGGUUGGCAUAAGAAAAUAAGAUGGACAGAUGGAUGGGUGGAUGGAUGGAUGGCUGAUUGAGUCUCUUGCGGUCGCACUAGUGUGGAAUUCUCGGGUGUCAAGG
B15: ENSMUSG00000032194.282|Kank2 (ssRNA)
RNA: GGGAGUUCUACAGUCCGACGAUCGCUUCGAUAUCCGCAUGCUAGGAUGGAUGGACAGGUGGGUGGAUGGAUGGGUGGACGGAUGAGUGUGGGGUGGGUGGAUGGAUAAAUGAGCAAUGGAUGAGAAACUGGGUUGGCUGGUGGGUAGAUGUCAUGAUGGAGUCUUUGCACGUGUAUGAAACAGAAAACCAAACUUCAGGACAGACAGCUGCUGGUGUCUCUGGAUGCUCACAGCCUAGGGCACAUUUGAAAGGUCGUGCUCUGAGCUGAGCCCUGAGUUCCAGCCUUGUAGCCAGCAAGGGAGCUCUUGCGGUCGCACUAGUGUGGAAUUCUCGGGUGUCAAGG
B16: ENSMUSG00000032194.288|Kank2 (ssRNA)
RNA: GGGAGUUCUACAGUCCGACGAUCGCUUCGAUAUCCGCAUGCUAGGAUGAGUGUGGGGUGGGUGGAUGGAUAAAUGAGCAAUGGAUGAGAAACUGGGUUGGCUGGUGGGUAGAUGUCAUGAUGGAGUCUUUGCACGUGUAUGAAACAGAAAACCAAACUUCAGGACAGACAGCUGCUGGUGUCUCUGGAUGCUCACAGCCUAGGGCACAUUUGAAAGGUCGUGCUCUGAGCUGAGCCCUGAGUUCCAGCCUUGUAGCCAGCAAGGGAGUUUAUUUAAGGUUCUGGAAGCAUCAGCUAUGACCCACUCUUGCGGUCGCACUAGUGUGGAAUUCUCGGGUGUCAAGG

The full ranking holds about 9,900 sequences; the median of “r (bound/input frequency ratio)” is about 0.7, and the highest 2% start at about 6.5. The entries come from a sample that favours the highest values as a whole.

Chain of TDP-43 (Q13148 whole entry): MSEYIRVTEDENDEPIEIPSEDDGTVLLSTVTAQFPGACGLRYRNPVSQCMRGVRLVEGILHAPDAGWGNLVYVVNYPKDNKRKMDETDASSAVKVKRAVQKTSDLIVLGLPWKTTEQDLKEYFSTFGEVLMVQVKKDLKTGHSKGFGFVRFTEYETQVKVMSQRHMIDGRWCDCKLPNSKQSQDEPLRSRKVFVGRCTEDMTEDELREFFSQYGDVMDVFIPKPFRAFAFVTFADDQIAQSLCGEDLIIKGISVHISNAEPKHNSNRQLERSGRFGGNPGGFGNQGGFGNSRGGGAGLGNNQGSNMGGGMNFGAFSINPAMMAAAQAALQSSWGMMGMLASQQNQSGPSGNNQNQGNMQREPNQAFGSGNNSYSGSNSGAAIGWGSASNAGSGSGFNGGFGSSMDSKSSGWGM

This test addresses TDP-43 (Homo sapiens, UniProt Q13148 1-414). The test can be described thus: RNA Bind-n-Seq with designed 260-mer pool; 25 mM Tris-HCl, 150 mM KCl, 3 mM MgCl2, BSA (printed 500 mg/mL), 20 units/mL SUPERase IN; pH not stated; 500 nM RNA pool, 1 h, 4 C; TDP-43 5, 50, 500 nM; high values mean tight binding. Conditions: protein: recombinant; tags: SBP (GST cleaved off with PreScission; pGEX-GST-SBP). Put shortly:
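An in vitro-transcribed pool of 260-nt 3′ UTR oligos (500 nM) was incubated for 1 h at 4 °C with recombinant SBP-tagged TDP-43 at 5, 50 or 500 nM held on streptavidin beads. The buffer contained 25 mM Tris-HCl, 150 mM KCl, 3 mM MgCl2, BSA and SUPERase IN. Biotin-eluted bound RNA was sequenced, and binding, R, is each oligo's normalized read abundance in the bound sample over that in input.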
On to B1, for which the binding signal was 0.472 R (bound/input frequency ratio).
For the molecule B2, the binding signal is 0.406 R (bound/input frequency ratio).
As for B3, the binding signal was 6.24 R (bound/input frequency ratio).
The figure for B4 is 1.33 R (bound/input frequency ratio).
Turning to B5, the binding signal is 6.24 R (bound/input frequency ratio).
B6: the binding signal was 4.54 R (bound/input frequency ratio).
As to B7, the binding signal is 5.94 R (bound/input frequency ratio).
Take B8: the binding signal was 3.66 R (bound/input frequency ratio).
Next, B9: 6.53 R (bound/input frequency ratio); B10: 4.66 R (bound/input frequency ratio); B11: 2.59 R (bound/input frequency ratio).
On to B12, for which the binding signal is 1.85 R (bound/input frequency ratio).
Take B13: the binding signal is 3.69 R (bound/input frequency ratio).
For B14, the binding signal is 7.26 R (bound/input frequency ratio).
The figure for B15 is 6.52 R (bound/input frequency ratio).
For B16, the binding signal was 6.68 R (bound/input frequency ratio).

For the origin of these results see paper PMC12864922, “TDP-43 directly inhibits mRNA accumulation in neurites through modulation of mRNA stability”.
